Values joined by “and” are separate entries in the source; they are usually repeats but may differ in a detail not shown here. Identical values can stand only once. The source holds several records for some structures; these can differ, active in one and inactive in another. Active and inactive are the calls of the source. How the source made its calls, unless noted: active means hit-call score of the fitted dose curve at least 0.9, where 1 is the maximum; inactive means score below 0.9.
test system: not listed separately; experiment: CCTE_Shafer_MEA_dev_inter_network_spike_interval_mean: CCTE's Neural Network Formation Assay for Mean Inter-network Spike Interval, Shafer Lab (AID 2284047);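 on AC50: potency for a decrease in mean inter-network spike interval below DMSO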
Outline: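 Primary rat cortical neurons on 16-electrode MEA wells, exposed from plating day 0 through DIV 12, compound renewed at DIV 5 and 9 media changes. Mean interval between network-spike peaks recorded DIV 5, 7, 9, 12; collapsed as trapezoidal AUC, fitted downward versus DMSO.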

| SMILES | AC50 | outcome |
| --- | --- | --- |
| CN(C)C(=S)SSC(=S)N(C)C | 11.6 nM (active) |  |
| CCCCOC(=O)c1ccccc1C(=O)OCCCC |  | inactive |
| CCNc1nc(Cl)nc(NC(C)C)n1 |  | inactive |
| C=CCC1=C(C)C(OC(=O)C2C(C=C(C)C)C2(C)C)CC1=O (configuration not stated) |  | inactive |
| C=CC1(C)OC(=O)N(c2cc(Cl)cc(Cl)c2)C1=O (configuration not stated) |  | inactive |
| CCCCNC(=O)n1c(NC(=O)OC)nc2ccccc21 |  | inactive |
| COc1ccc(C(c2ccc(OC)cc2)C(Cl)(Cl)Cl)cc1 |  | inactive |
| COC(=O)N(OC)c1ccccc1COc1ccn(-c2ccc(Cl)cc2)n1 | 128 nM (active) | inactive |
| CCOc1cc(Oc2ccc(C(F)(F)F)cc2Cl)ccc1[N+](=O)[O-] |  | inactive |
| CO/C=C(/C(=O)OC)c1ccccc1Oc1cc(Oc2ccccc2C#N)ncn1 | 1.64 µM (active) and 17 nM (active) |  |
| COP(N)(=O)SC (configuration not stated) |  | inactive |
| Cc1ccc(-c2c(Cl)nc(C#N)n2S(=O)(=O)N(C)C)cc1 |  | inactive |
| CC(C)(C)c1ccc(CSc2cnn(C(C)(C)C)c(=O)c2Cl)cc1 | 2.8 nM (active) |  |
| COP(=S)(OC)Oc1nc(Cl)c(Cl)cc1Cl |  | inactive |
| CCCCNC(=O)OCC#CI |  | inactive |
| CCCCC(CC)COC(=O)c1ccccc1C(=O)OCC(CC)CCCC (configuration not stated) |  | inactive |
| C=CCC1=C(C)[C@@H](OC(=O)[C@@H]2[C@@H](C=C(C)C)C2(C)C)CC1=O |  | inactive |
| N#Cc1nn(-c2c(Cl)cc(C(F)(F)F)cc2Cl)c(N)c1S(=O)C(F)(F)F (configuration not stated) |  | inactive |
| Cc1c(F)c(F)c(COC(=O)C2C(/C=C(\Cl)C(F)(F)F)C2(C)C)c(F)c1F (configuration not stated) |  | inactive |
| CNC(=O)ON=CC(C)(C)SC |  | inactive |
| CCOC(=O)CC(SP(=S)(OC)OC)C(=O)OCC (configuration not stated) |  | inactive |

test system: not listed separately; experiment: CCTE_Shafer_MEA_dev_network_spike_peak: CCTE's Neural Network Formation Assay for Mean Number of Electrodes in Network Spike, Shafer Lab (AID 2284049);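 on AC50: fitted for loss of signal meaning fewer electrodes in network spikes than DMSO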
Outline: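 Network-spike peak electrode count from recordings on days 5, 7, 9 and 12 was combined as trapezoidal area under the curve. Rat cortical cultures were treated continuously from plating, with compound renewed at each feed (DIV 5, 9); fits versus DMSO.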

| SMILES | AC50 | outcome |
| --- | --- | --- |
| CN(C)C(=S)SSC(=S)N(C)C | 0.0107 µM (active) |  |
| CCCCOC(=O)c1ccccc1C(=O)OCCCC | 74.9 µM (active) |  |
| CCNc1nc(Cl)nc(NC(C)C)n1 |  | inactive |
| C=CCC1=C(C)C(OC(=O)C2C(C=C(C)C)C2(C)C)CC1=O (configuration not stated) | 2.93 µM (active) and 14.8 µM (active) |  |
| C=CC1(C)OC(=O)N(c2cc(Cl)cc(Cl)c2)C1=O (configuration not stated) | 50 µM (active) |  |
| CCCCNC(=O)n1c(NC(=O)OC)nc2ccccc21 | 15 µM (active) |  |
| COc1ccc(C(c2ccc(OC)cc2)C(Cl)(Cl)Cl)cc1 | 8.43 µM (active) |  |
| COC(=O)N(OC)c1ccccc1COc1ccn(-c2ccc(Cl)cc2)n1 | 72.5 nM (active) and 15.9 nM (active) |  |
| CCOc1cc(Oc2ccc(C(F)(F)F)cc2Cl)ccc1[N+](=O)[O-] | 6.67 µM (active) |  |
| CO/C=C(/C(=O)OC)c1ccccc1Oc1cc(Oc2ccccc2C#N)ncn1 | 1.48 µM (active) and 1.44 µM (active) |  |
| COP(N)(=O)SC (configuration not stated) | 15 µM (active) | inactive |
| Cc1ccc(-c2c(Cl)nc(C#N)n2S(=O)(=O)N(C)C)cc1 | 21.8 µM (active) |  |
| CC(C)(C)c1ccc(CSc2cnn(C(C)(C)C)c(=O)c2Cl)cc1 | 0.0022 µM (active) |  |
| COP(=S)(OC)Oc1nc(Cl)c(Cl)cc1Cl |  | inactive |
| CCCCNC(=O)OCC#CI | 3.81 µM (active) and 1.53 µM (active) |  |
| CCCCC(CC)COC(=O)c1ccccc1C(=O)OCC(CC)CCCC (configuration not stated) | 15 µM (active) and 423 nM (active) and 8.09 µM (active) |  |
| C=CCC1=C(C)[C@@H](OC(=O)[C@@H]2[C@@H](C=C(C)C)C2(C)C)CC1=O | 10 µM (active) |  |
| N#Cc1nn(-c2c(Cl)cc(C(F)(F)F)cc2Cl)c(N)c1S(=O)C(F)(F)F (configuration not stated) |  | inactive |
| CNC(=O)ON=CC(C)(C)SC |  | inactive |
| CCOC(=O)CC(SP(=S)(OC)OC)C(=O)OCC (configuration not stated) | 14.2 µM (active) and 8.93 µM (active) |  |

test system: DIO2 (gene 1734); experiment: CCTE_GLTED_hDIO2: CCTE's human Deiodinase 2 (DIO2) Inhibition Assay, Great Lakes Toxicology and Ecology Division (GLTED) Lab (AID 2284050; active means hit-call score of the fitted dose curve at least 0.9, where 1 is the maximum)
Outline: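 Readout: absorbance from Sandell-Kolthoff detection of free iodide released by human DIO2 during a 3 h incubation with chemical. Cell-free format, n=3; activity fitted relative to DMSO negative control.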

| SMILES | AC50 | outcome |
| --- | --- | --- |
| CN(C)C(=S)SSC(=S)N(C)C | 55.7 µM (active) |  |
| CCNc1nc(Cl)nc(NC(C)C)n1 |  | inactive |
| C=CCC1=C(C)C(OC(=O)C2C(C=C(C)C)C2(C)C)CC1=O (configuration not stated) | 44.9 µM (active) |  |
| Fc1ccc(Oc2ccnc3cc(Cl)cc(Cl)c23)cc1 | 10.1 µM (active) |  |
| CCCN(CCC)c1c([N+](=O)[O-])cc(S(N)(=O)=O)cc1[N+](=O)[O-] | 141 µM (active) |  |
| Cc1ccc(-c2c(Cl)nc(C#N)n2S(=O)(=O)N(C)C)cc1 | 81.8 µM (active) |  |
| Oc1ccccc1-c1ccccc1 | 38.2 µM (active) |  |
| N#Cc1nn(-c2c(Cl)cc(C(F)(F)F)cc2Cl)c(N)c1S(=O)C(F)(F)F (configuration not stated) | 29.6 µM (active) |  |

test system: not listed separately; experiment: CCTE_Shafer_MEA_dev_spike_duration_mean: CCTE's Neural Network Formation Assay for Mean Spike Duration, Shafer Lab (AID 2284051);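 further: mean network spike duration pooled as area under curve over DIV 5 to 12 recordings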;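 on AC50: potency for a decrease in mean network spike duration versus DMSO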
Outline: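 Primary rat cortical neurons on 16-electrode MEA wells (PEI-coated, laminin in plating drop), exposed from plating through DIV 12 with compound renewed at DIV 5 and 9. Mean network-spike duration recorded DIV 5, 7, 9, 12; trapezoidal AUC across days, DMSO baseline.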

| SMILES | AC50 | outcome |
| --- | --- | --- |
| CN(C)C(=S)SSC(=S)N(C)C | 0.00527 µM (active) |  |
| CCCCOC(=O)c1ccccc1C(=O)OCCCC | 50 µM (active) |  |
| CCNc1nc(Cl)nc(NC(C)C)n1 |  | inactive |
| C=CCC1=C(C)C(OC(=O)C2C(C=C(C)C)C2(C)C)CC1=O (configuration not stated) |  | inactive |
| C=CC1(C)OC(=O)N(c2cc(Cl)cc(Cl)c2)C1=O (configuration not stated) |  | inactive |
| CCCCNC(=O)n1c(NC(=O)OC)nc2ccccc21 |  | inactive |
| COc1ccc(C(c2ccc(OC)cc2)C(Cl)(Cl)Cl)cc1 | 2.99 µM (active) |  |
| COC(=O)N(OC)c1ccccc1COc1ccn(-c2ccc(Cl)cc2)n1 | 88.7 nM (active) and 9.7 nM (active) |  |
| CCOc1cc(Oc2ccc(C(F)(F)F)cc2Cl)ccc1[N+](=O)[O-] | 4.18 µM (active) |  |
| CO/C=C(/C(=O)OC)c1ccccc1Oc1cc(Oc2ccccc2C#N)ncn1 | 1.08 µM (active) and 874 nM (active) |  |
| COP(N)(=O)SC (configuration not stated) |  | inactive |
| Cc1ccc(-c2c(Cl)nc(C#N)n2S(=O)(=O)N(C)C)cc1 | 29.7 µM (active) |  |
| CC(C)(C)c1ccc(CSc2cnn(C(C)(C)C)c(=O)c2Cl)cc1 | 0.00163 µM (active) |  |
| COP(=S)(OC)Oc1nc(Cl)c(Cl)cc1Cl |  | inactive |
| CCCCNC(=O)OCC#CI | 3.81 µM (active) and 1.12 µM (active) |  |
| CCCCC(CC)COC(=O)c1ccccc1C(=O)OCC(CC)CCCC (configuration not stated) | 9.35 µM (active) and 4.75 µM (active) | inactive |
| N#Cc1nn(-c2c(Cl)cc(C(F)(F)F)cc2Cl)c(N)c1S(=O)C(F)(F)F (configuration not stated) |  | inactive |
| Cc1c(F)c(F)c(COC(=O)C2C(/C=C(\Cl)C(F)(F)F)C2(C)C)c(F)c1F (configuration not stated) | 2.15 µM (active) |  |
| CNC(=O)ON=CC(C)(C)SC |  | inactive |
| CCOC(=O)CC(SP(=S)(OC)OC)C(=O)OCC (configuration not stated) | 13.1 µM (active) and 4.76 µM (active) |  |

Reference: PubChem BioAssay (EPA / NIEHS)
